From PubChem BioAssay
HSF1 activator = increases HSF-1 driven luciferase reporter signal; NIH3T3-HGL HSF-1 luciferase reporter, MG132, 8 h; 100% = twice DMSO control signal; activation, % at 9 µM; 300,000 tested, 1.7% active; AID 504408;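 active means mean replicate activation of at least 50% with a set share of replicates each reaching 50%; inconclusive means only one of those two conditions met; inactive means mean below 50% and too few replicates reaching it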;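 further: 0% = median of the neutral control wells and 100% = twice that signal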
HSF1 inh = HSF1 inhibition. NIH3T3-HGL HSE-luciferase, MG132-induced, luminescence 8 h; stronger effect = lower value. activity change, negative = inhibition, % at 7.5 µM (by protocol). 300,000 tested, 0.77% active;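 active means more than half of replicate wells show activity change below -50%, luminescence cut by over half; inconclusive means some wells, but at most half, below -50%; inactive means no replicate well below -50%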;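 further: luciferase reports HSF-1 transcriptional activity via heat shock element; 0% = median of DMSO wells and -100% = zero luminescence signal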
esBAF inh = blocks esBAF chromatin remodeling in mouse ES cells; Bmi1-luciferase knock-in reporter, 24 h; 100% = twice the neutral-well signal; reporter increase, % at 12.5 µM; 350,000 tested, 2% active; AID 602393; in the data active means activation above about 40%; inconclusive means no clear call, values can overlap the other calls;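 further: 0% = median of the plate's neutral control wells and 100% = double that signal; a rise in the Bmi1 reporter signal indicates esBAF inhibition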
Vif inh = HIV Vif inhibition; HEK293T cells, Vif self-association by quenched fluorescence, imaging, 24 h; 340,000 tested, 0.35% active; AID 602346; inhibition, % at 7.49 µM; in the data active means inhibition above about 50%, passing the limit was not always enough; inconclusive means no clear call, values can overlap the other calls; inactive means below about 31%
* = called active by the depositor; ! = not confirmed by another sample. This is a sample that favours compounds with a hit; in the whole collection about 3.4% have one here.

S=C(Nc1ccccc1)N1CCCCCC1 was read as HSF1 activator 54.7*, HSF1 inh 25.6, esBAF inh 15.4 and Vif inh 4.6.
`Nc1c(N(CCO)C(=O)/C=C/c2ccco2)c(=O)[nH]c(=O)n1Cc1ccccc1` gave HSF1 activator 1.8, HSF1 inh 1.6 and Vif inh 6.7.
For C/C(N)=C(/C#N)C(=O)CSc1nnc(Nc2cccc(C)c2C)s1 the results were HSF1 activator 39.9, HSF1 inh 11.6, esBAF inh 85.7*! and Vif inh -3.6.
Screening CCC(=O)N1CCc2cc(-c3csc(NC(=O)c4ccco4)n3)ccc21 returned HSF1 activator -1.0, HSF1 inh 17.7, esBAF inh 44.7* and Vif inh -0.7.
CCOC(=O)C1=C(C)NC2=C(C(=O)CC(c3ccc(OC)c(OC)c3)C2)C1c1ccc(C)o1 (configuration not stated) was read as esBAF inh -11.4.
For N#CCC(=O)Nc1ccc(C(=O)Nc2ccc3c(c2)OCO3)cc1 the results were esBAF inh 18.4 and Vif inh 1.4.
For Cn1c(Cc2cccs2)nnc1SCc1nc2ccccc2[nH]1 the results were HSF1 activator -12.1, HSF1 inh 3.0, esBAF inh -2.2 and Vif inh -8.2.
Screening Cc1cc(C(=O)COC(=O)c2ccc(N)c([N+](=O)[O-])c2)c(C)n1Cc1ccc2c(c1)OCO2 returned HSF1 activator 17.6, HSF1 inh 20.0, esBAF inh 88.9* and Vif inh -1.1.
`Cc1cc(N2CCCCC2)nc2ccc(NC(=O)CCC(=O)NCCC(C)C)cc12` gave HSF1 activator 22.7, HSF1 inh 15.8, esBAF inh 74.2* and Vif inh -3.9.
COC(=O)c1ccc(Nc2ncnc3c2cnn3-c2cccc(C)c2)cc1 was read as HSF1 activator 10.1, HSF1 inh 5.3, esBAF inh 9.6 and Vif inh -14.1.
For CC(C)C(=O)Nc1ccc2c(c1)C(=O)N(C)[C@@H]1CC[C@@H](CC(=O)NCCCN(C)C)O[C@@H]1CO2 the results were esBAF inh 6.4.
Screening COC(=O)C1=C(CN2CCc3ccccc32)NC(=O)NC1c1cc(C)ccc1C (configuration not stated) returned HSF1 activator 6.7, HSF1 inh 11.7, esBAF inh 9.4 and Vif inh 2.2.
Screening CCC1CCc2c(sc(NC(=O)c3ccco3)c2C(N)=O)C1 (configuration not stated) returned HSF1 activator 45.0, HSF1 inh 35.7, esBAF inh 59.5* and Vif inh -22.8.
For CN(C)CCCCNCCCNC(=O)/C=N\O the results were HSF1 activator 62.0*, HSF1 inh 26.1, esBAF inh -13.9 and Vif inh 1.3.
Screening CCN1CCc2c(sc(NC(=S)NC(=O)c3ccc(Cl)cc3)c2C(N)=O)C1 returned HSF1 activator -1.3, HSF1 inh -13.5 and Vif inh 50.8*.
`CC1=C(C(=O)Nc2ccccc2)C(c2ccc(C)cc2)N=C(Nc2nc3ccccc3o2)N1` (configuration not stated) gave HSF1 activator 61.5*, HSF1 inh 38.1, esBAF inh 8.1 and Vif inh 28.7.
`COc1cccc(NC(=O)N(C)C[C@H]2Oc3ncc(C4=CCCCC4)cc3C(=O)N([C@@H](C)CO)C[C@H]2C)c1` gave esBAF inh 9.7.
`COCc1[nH]nc2c1C1(CCSCC1)C(C#N)=C(N)O2` gave HSF1 activator -87.8, HSF1 inh -84.6*, esBAF inh 8.4 and Vif inh 4.6.
Screening Cc1ccc(-n2nc(C(=O)O)c3ccccc3c2=O)cc1C returned HSF1 activator -16.1, HSF1 inh -3.2 and Vif inh -18.0.
`CN(C)Cc1c(O)ccc2ccccc12` gave HSF1 activator -2.8, HSF1 inh -0.4 and Vif inh 1.7.
COc1cccc(-n2c(SCC(=O)NCC3CCCO3)nc3c(c2=O)SCC3)c1 (configuration not stated) was read as HSF1 activator -78.4, HSF1 inh -71.7* and Vif inh -2.2.
`O=C(C=Cc1ccc2c(c1)OCO2)c1ccccc1` gave esBAF inh 49.9* and Vif inh -7.4.
For CN(C)C(=O)C[C@H]1CC[C@@H]2[C@H](COC[C@@H](O)CN2C(=O)C2CC2)O1 the results were esBAF inh -1.5.
For Clc1cc2c(c(CSc3nc4ccccc4n4cccc34)c1)OCOC2 the results were HSF1 activator -3.6, HSF1 inh 7.1, esBAF inh -7.2 and Vif inh 76.2*.
For C[C@@H]1CN([C@@H](C)CO)C(=O)Cc2cc(NS(C)(=O)=O)ccc2O[C@H]1CN(C)S(C)(=O)=O the results were esBAF inh -0.2.
O=C(Cn1nc(-c2ccc(Cl)cc2)ccc1=O)NCC1CCCO1 (configuration not stated) was read as HSF1 activator -64.0, HSF1 inh -56.6*, esBAF inh -0.7 and Vif inh 16.1.
C[C@H](CO)N1C[C@H](C)[C@@H](CN(C)S(=O)(=O)c2ccc(F)cc2)Oc2ccc(NC(=O)c3ccncc3)cc2CC1=O was read as esBAF inh -4.6.
